Over roughly 110,000 compounds, “z-score” has its median near -0.1; the highest 2% begin near 2. The entries come from a sample that favours the highest values as a whole. Active and inactive are the calls of the source.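 How the source made its calls: active means z-score in the third read window above 3 or below -3; inactive means the rest.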
target: Metabotropic glutamate receptor 8 (Rattus norvegicus) (UniProt P70579); test: mGluR8 Gi/Go-coupled signaling modulation – cell-based, rat, thallium flux, HTS, primary screen (AID 488969); conditions: HEK293 rat mGluR8, GIRK (G protein-gated inwardly rectifying potassium channel) thallium flux, FluoZin2; at 10 µM; stronger effect = higher value; submaximal glutamate (EC20) added with thallium
Sequence (P70579 whole entry, looked up): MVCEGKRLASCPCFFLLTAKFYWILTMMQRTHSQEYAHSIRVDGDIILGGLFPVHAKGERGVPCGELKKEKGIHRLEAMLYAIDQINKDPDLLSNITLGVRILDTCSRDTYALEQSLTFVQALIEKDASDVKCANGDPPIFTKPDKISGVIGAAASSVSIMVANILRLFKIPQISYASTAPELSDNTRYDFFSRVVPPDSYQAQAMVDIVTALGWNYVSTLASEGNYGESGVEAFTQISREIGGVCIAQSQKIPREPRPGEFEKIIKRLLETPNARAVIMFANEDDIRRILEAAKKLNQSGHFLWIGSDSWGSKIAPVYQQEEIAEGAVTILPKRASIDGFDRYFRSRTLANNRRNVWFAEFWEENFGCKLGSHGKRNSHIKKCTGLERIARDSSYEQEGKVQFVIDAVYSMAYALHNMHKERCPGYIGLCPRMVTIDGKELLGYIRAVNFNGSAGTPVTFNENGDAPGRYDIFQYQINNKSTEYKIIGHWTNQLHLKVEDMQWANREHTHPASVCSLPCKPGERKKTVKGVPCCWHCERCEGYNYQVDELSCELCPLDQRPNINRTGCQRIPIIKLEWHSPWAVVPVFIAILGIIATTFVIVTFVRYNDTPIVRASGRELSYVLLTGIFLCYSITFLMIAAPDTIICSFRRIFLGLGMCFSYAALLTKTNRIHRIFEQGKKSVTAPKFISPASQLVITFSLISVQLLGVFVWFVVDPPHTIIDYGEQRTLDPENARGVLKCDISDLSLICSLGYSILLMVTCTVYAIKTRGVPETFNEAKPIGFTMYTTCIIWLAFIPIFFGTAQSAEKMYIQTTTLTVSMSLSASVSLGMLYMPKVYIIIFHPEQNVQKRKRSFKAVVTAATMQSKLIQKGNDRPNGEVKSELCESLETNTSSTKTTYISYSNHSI

Structure (SMILES) | z-score
CC1CN(C(=S)NC(=O)c2ccc([N+](=O)[O-])cc2)CC(C)O1 (stereo not given) | 0.605
O/N=C/c1cn(-c2ccccc2)nc1-c1ccc2c(c1)OCCO2 | -0.458
O=C(COc1ccc(Cl)cc1)Nc1c(-c2cccs2)nc2ccccn12 | -0.182
O=C(Oc1c(Cl)cc(Cl)c2cccnc12)c1cccc([N+](=O)[O-])c1 | 9.18 (active)
CCOC(=O)N1CCN(C(=O)NC23CC4CC(CC(C4)C2)C3)CC1 | -0.174
COc1ccc2cc(Br)ccc2c1CC(=O)NC(C)(C)C | -0.349
CC1(C)Cc2nc3sc4c(OCc5ccccc5)ncnc4c3cc2CO1 | -0.0531
O=C1C(=Cc2cccn2-c2ccc(O)cc2)C(=O)c2ccccc21 | -0.204
Cc1cc(C(=O)CSc2n[nH]c(N)n2)c(C)n1-c1cc(F)ccc1F | 6.6 (active)
Brc1ccc(N=C/C=C/C=C/Nc2ccc(Br)cc2)cc1 | 0.151
COc1cc2nc(CN3C(=O)c4ccccc4C3=O)oc(=O)c2cc1OC | -0.733
Cc1ccc(C(=O)O/N=C\c2ccc(N3CCOCC3)c([N+](=O)[O-])c2)cc1 | -0.0662
O=C(NC(=S)Nc1ccc(S(=O)(=O)N2CCCC2)cc1)c1cccs1 | 1.1
COc1ccc2cc(C(=O)Nc3ccccc3)sc(=O)c2c1OC | 4.25 (active)
CCn1c(=O)n(Cc2ccco2)c(=N)c2c3c(sc21)COC(C)(C)C3 | -0.025
S=c1[nH]nc(-c2ccc3ccccc3n2)n1Cc1ccccc1 | 0.834
COc1ccccc1NC(=S)Nc1cccc2cnccc12 | -0.138
Cc1[nH]c(=O)[nH]c(=O)c1NC(=O)c1sc2nc3c(C)cccc3cc2c1N | -0.256
Cc1cc(NC(=O)C(C)Oc2ccc(Cl)cc2Cl)n(-c2ccccc2)n1 (stereo not given) | -0.237
CCNC(=O)COC(=O)C1C(C(=O)OCC)=C(C)NC(C)=C1C(=O)OCC | -0.145
O=C(O)C1C2C=CC3(CN(C4CCCC4)C(=O)C13)O2 (stereo not given) | 2.75
CCOC(=O)c1ccc(NC(=O)COC(=O)Cc2csc(-c3ccccc3)n2)cc1 | -0.252
Cc1cc(/C=C(/C#N)c2nc3ccccc3[nH]2)c(C)n1-c1cccc([N+](=O)[O-])c1 | -0.533
O=C(O)c1c(F)c(F)cc2ccccc12 | 0.365
CCOc1ccccc1NC(=O)Cc1c(F)cccc1Cl | -0.491

Structure (SMILES) | z-score
NC(=O)c1ccsc1NC(=O)CSc1nc2ccccc2c(=O)n1CCCO | -0.109
CCOC(=O)N1CCN(C(=O)C2CCN(S(=O)(=O)c3ccccc3)CC2)CC1 | -0.151
C1=CN2CCC1C(c1ccccc1)C2 (stereo not given) | 2.05
C/C(=N\NC(=S)NCCc1ccccc1)c1ccc(Cl)cc1 | 1.16
Cc1cc(NC(=O)c2ccc(S(=O)(=O)N3CCCC3)cc2)nc2c1c(=O)oc1ccccc12 | 0.442
CC1CCCCC1NC(=O)CSCC(=O)O (stereo not given) | -0.0424
CCC(=O)N1CCN(c2ccccc2NC(=O)COc2ccccc2Cl)CC1 | -1.24
Cn1cc(Cl)c(C(=O)Nc2nc3ccc(Cl)cc3s2)n1 | 0.119
O=C(NC(=S)Nc1ccccc1N1CCOCC1)c1ccc([N+](=O)[O-])cc1 | 0.377
Cc1cc(NC(=O)CSc2nnc(-c3cccnc3)n2C)no1 | 0.0216
COc1c(C)cccc1C(=O)Nc1cc(-c2nn3c(C)nnc3s2)ccc1C | -1.6
Cc1ccc(-c2nnc(CSc3nnc(C)s3)o2)cc1 | 0.552
O=C(Cc1ccccc1)Nc1c(C(=O)N2CCCCCC2)cnn1-c1ccccc1 | -0.477
C/C(=N\NC(=O)c1ccc(Cl)c(Cl)c1)c1cccc(NC(=O)C(C)C)c1 | 0.0284
CCN(CC)c1ccc2cc(C(C)=O)c(=O)oc2c1 | -2.23
CC1=C(CC/C(C)=N/NC(N)=S)C(C)(C)CCC1 | 1.85
Cc1cccc(S(=O)(=O)Nc2cccc3c2C(=O)c2ccccc2-3)c1 | 8.14 (active)
Cc1ccc(NC(=O)N2CCc3ccccc32)cc1 | 1.99
CCOC(=O)c1ccc(N/C=C2/CCCC(C)C2=O)cc1 (stereo not given) | 0.315
COc1ccc(NC(=O)c2cc3ccccn3n2)cc1 | -0.0979
Nc1ccc(C2(c3ccc(N)cc3)C(=O)Nc3ccccc32)cc1 | -0.763
Cn1cnnc1SCC(=O)Nc1sc2c(c1C#N)CCCCC2 | 0.0796
CC(C)C(C)(C#N)NC(=O)CSc1ncnc2sc(-c3ccccc3)cc12 (stereo not given) | 4.81 (active)
Cc1cc(C)cc(NS(=O)(=O)c2ccc(NC(=S)NC(=O)c3cccs3)cc2)c1 | 0.901
CCN=c1scc(C)n1/N=C/c1ccsc1 | -0.0195

Structure (SMILES) | z-score
COc1ccc(C(=O)NC(=S)Nc2ccc3c(c2)Cc2ccccc2-3)cc1 | 0.991
O=C(c1ccccc1)c1ccc(OCCCN2CCCC2)cc1 | -0.0127
CCn1c(SCC(N)=O)nc2c(c1=O)C1(CCCC1)Cc1ccccc1-2 | 5.27 (active)
COC(=O)C1=C(C)NC2=C(C(=O)CC(C)(C)C2)C1c1ccsc1 (stereo not given) | 0.803
Clc1ccc(CSc2nc3ccncc3[nH]2)cc1 | 0.673
CCc1cccc(NC(=O)Cn2cc3c(n2)CCCC3)c1 | 0.22
N#CC(C#N)=C1C=C2C=C(N3CCCCC3)CCC2CC1 (stereo not given) | 10.9 (active)
CCOC(=O)c1cnc2c(C)cc(C)cc2c1Nc1ccc(S(=O)(=O)Nc2ncccn2)cc1 | -0.378
CCOC(=O)NC1(C(F)(F)F)NC(=O)N(C2CCCCC2)C1=O (stereo not given) | 2.9
COC(=O)c1cc(NC(=O)c2ccoc2C)cc(C(=O)OC)c1 | 4.89 (active)
COc1ccc(/C=N/NC(=S)Nc2ccccc2)cc1COc1ccc(F)cc1F | -0.047
CCOCC(=O)Nc1nc2ccc(C)cc2s1 | -0.0136
Cc1cccc2cc(CN(Cc3ccc(F)cc3)C(=O)C(F)(F)F)c3nnnn3c12 | -0.681
O=C1CC(c2ccccc2)CC(O)=C1C=NCc1ccccc1 (stereo not given) | -0.229
COc1ccc(CO/N=C/c2c(C)[nH]c(=O)[nH]c2=O)cc1 | 3.36 (active)
CCOCCCNC(=O)C(NC(=O)CC1NC(=O)NC1=O)c1ccc(Cl)cc1 (stereo not given) | -0.134
O=C(NCCCN1CCCCC1)c1ccc2c(=O)n(CCc3ccccc3)c(=O)[nH]c2c1 | 1.16
Cc1cc(C)c(NC(=O)c2ccc(S(=O)(=O)N(C)C)cc2)c(C)n1 | -1.73
O=C(NN=C1c2ccccc2-c2ccccc21)c1ccccn1 | 0.564
CCSc1nc2[nH]ncc2c(=O)[nH]1 | -0.145
Cc1cc(C(=O)NCc2cc(C)n(C)n2)sc1-c1ccccc1 | -0.62
CCOC(=O)Cc1cc(-c2ccc(O)cc2)nc2ccc3ccccc3c12 | 0.0725
CCCOc1ccc(C2(C(=O)O)CCCC2)cc1 | 0.219
CCCCn1c(SC(C)C(N)=O)nc2cc(C(=O)OC)ccc2c1=O (stereo not given) | 3 (active)
N#Cc1cccc(Oc2ccc(-c3cnc4ccccc4n3)cc2)c1C#N | 0.258

Source: PubChem BioAssay AID488969 (Vanderbilt High Throughput Screening Facility, 2010)
